Reference: PubChem BioAssay AID1212 (NMMLSC, 2008)
The source made the active and inactive calls.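 The calls were made as follows: active = blocks over 60% of fluorescent estradiol binding at 10 µM; inactive = the rest.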

molecular target: G-protein coupled estrogen receptor 1 (Homo sapiens) (UniProt Q99527); assay: displacement of E2-Alexa633 from GPER – cell-based, Cos7 GPR30-GFP, flow cytometry, 10 µM, primary screen (AID 1212); details: fluorescent estrogen competition, at 10 µM; active compounds read high

Compound	inhibition	outcome
COc1cc2c(cc1OC)CC(C)(C)NC2	3% (inactive)	–
COc1ccc2[nH]cc(CCN=C(N)N)c2c1	–	inactive
COc1ccc(C2(CN)CCCC2)cc1OC	–	inactive
COc1ccc(C2(CN)CCCC2)cc1	10% (inactive)	–
N=c1c[n+](CCc2ccc(O)cc2)[n-]o1	–	inactive
CCNCC1(c2ccc(OC)c(OC)c2)CCCC1	7% (inactive)	–
CC1(C)CC(CCNCc2ccc3c(c2)OCO3)(Cc2ccccc2)CCO1 (stereo not drawn)	–	inactive
O=C1C2CCN(CC2)C1Cc1ccc(O)cc1 (stereo not drawn)	–	inactive
